We go through nine compounds from PubChem BioAssay.

The structures appear in SMILES notation. Active and inactive are the calls of the source.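 Rule for the calls, unless noted: active = fluorescence slope higher than the sample average by over 3 SD (cut at about -0.22 in these data, passing the limit was not always enough); inactive = the rest.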

Test [1] in a line: inhibitors of TNFa-induced NFkB p65 translocation, primary screen, imaging, HUVEC, MLSMR starter and 10KST1 sets (AID 438;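 active = inhibition above 20% together with a positive visual image hit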;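 note: compound added about 3h40 before a 20 min TNFalpha stimulation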;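 for inhibition: signal is the nuclear over cytoplasmic p65 intensity ratio per well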). The note with it: HUVEC TNFa-induced p65 nuclear translocation; cell count: measured here: nuclei count (cytotoxicity indicator), at 2.08 µM; inhibition: at 2 µM, stronger effect = higher value, 0% TNFa-plus-vehicle, 100% no-TNFa wells.
Test [2] in a line: inhibitors of mutant huntingtin aggregation, primary screen, imaging, exon1htt(103Q)mCFP cells, high-content imaging (AID 483;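 active = visual image review flags a hit and inhibition of aggregation exceeds 20%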;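 note: compound exposure lasted 3 days before fixation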;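 for nuclei count: percent of the per-plate median nuclei count of sample wells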). The note with it: exon1htt(103Q)mCFP cell line, aggregate imaging, at 2 µM; inhibition of aggregation: stronger effect = higher value; nuclei count: measured here: cell count, toxicity.
The nature of test [3]: inhibitors of E-selectin induction by TNFa, primary screen, imaging, HUVEC, immunofluorescence, MLSMR starter and 10KST1 sets (AID 487;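 active = visually confirmed hit in the image check and inhibition above 20%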;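 for inhibition: signal is fraction of cell area covered by stained E-selectin grains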;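 for nuclei count: 100% = median nuclei count of all wells on the same plate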). To be noted: HUVEC TNFalpha-induced E-selectin immunofluorescence imaging, at 2 µM; inhibition: stronger effect = higher value; nuclei count: measured here: cell number, toxicity.
For test [4], the target named is Voltage-gated potassium channel subunit beta-2 (Rattus norvegicus) (UniProt P62483). The experiment in a line: KvBeta enzyme negative modulators, primary screen, biochemical, NADPH fluorescence (AID 622).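 Note: slope of raw intensity against log time taken from 70 to 1610 s.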 To be noted: recombinant KvBeta, 4-cyanobenzaldehyde reduction, at 10 µM, stronger effect = higher value.
Test [5] has the same target. The experiment in a line: KvBeta positive modulators, primary screen, biochemical, NADPH fluorescence (AID 623;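 active = NADPH fluorescence slope more negative than the mean of all samples by about 3 SD, 99.7% confidence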;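 note: fluorescence intensity change per second fitted from 20 to 320 s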). To be noted: Recombinant KvBeta, NADPH fluorescence decrease slope, 10 min; at 10 µM; stronger effect = lower value.
Test [6] addresses Alpha-2C adrenergic receptor (Homo sapiens) (UniProt P18825). The experiment in a line: modulators of alpha2C/GIRK thallium flux, primary screen, cell-based, HEK293 alpha2C/GIRK1/2 (AID 624;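 active = fluorescence slope after compound addition differing from the mean of all screened samples at 99.7% confidence, in either direction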;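 note: slope of fluorescence ratio to pre-addition baseline per second over 15 to 24 s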). The note with it: thallium flux BTC fluorescence, at 10 µM, actives lie on both sides.
Test [7] in a line: inhibitors of Sendai virus-induced IRF3 signaling, primary screen, TLR/RLR signaling modifier project, cell-based, Sendai virus stimulus, luciferase, 10K MLSCN set (AID 602276;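 active = inhibition at or above 50% at 10 µM; inactive = inhibition below 50%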;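 note: firefly luciferase from ISG56 promoter only with Renilla not read in this screen; 0% = Sendai virus plus DMSO and 100% = medium plus DMSO without virus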). To be noted: HEK293 RL24 IRF3 luciferase reporter, at 10 µM, stronger effect = higher value. For orientation: Reporter assays use an easily measured gene product as a stand-in for the process of interest.
A short description of test [8]: inhibitors of poly I:C-induced TLR3 signaling, primary screen, cell-based, poly I:C stimulus, luciferase, 10K MLSCN set (AID 602277;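 active = inhibition of the reporter signal at or above 50%; inactive = inhibition below 50%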). The note with it: HEK293-TLR3 RL24 IRF3 luciferase reporter, at 10 µM, stronger effect = higher value.

Sequence of Voltage-gated potassium channel subunit beta-2 (Rattus norvegicus) (P62483 whole entry, looked up): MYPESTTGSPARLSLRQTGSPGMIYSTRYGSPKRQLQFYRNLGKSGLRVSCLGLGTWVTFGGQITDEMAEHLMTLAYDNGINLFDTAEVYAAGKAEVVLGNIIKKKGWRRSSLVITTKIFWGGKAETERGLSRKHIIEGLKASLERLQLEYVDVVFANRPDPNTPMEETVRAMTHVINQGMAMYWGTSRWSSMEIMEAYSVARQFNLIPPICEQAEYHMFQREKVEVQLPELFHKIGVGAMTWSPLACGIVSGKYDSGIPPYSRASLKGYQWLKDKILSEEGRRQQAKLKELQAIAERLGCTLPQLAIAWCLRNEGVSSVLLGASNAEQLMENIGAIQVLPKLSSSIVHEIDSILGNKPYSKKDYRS
Sequence of Alpha-2C adrenergic receptor (Homo sapiens) (P18825 whole entry, looked up): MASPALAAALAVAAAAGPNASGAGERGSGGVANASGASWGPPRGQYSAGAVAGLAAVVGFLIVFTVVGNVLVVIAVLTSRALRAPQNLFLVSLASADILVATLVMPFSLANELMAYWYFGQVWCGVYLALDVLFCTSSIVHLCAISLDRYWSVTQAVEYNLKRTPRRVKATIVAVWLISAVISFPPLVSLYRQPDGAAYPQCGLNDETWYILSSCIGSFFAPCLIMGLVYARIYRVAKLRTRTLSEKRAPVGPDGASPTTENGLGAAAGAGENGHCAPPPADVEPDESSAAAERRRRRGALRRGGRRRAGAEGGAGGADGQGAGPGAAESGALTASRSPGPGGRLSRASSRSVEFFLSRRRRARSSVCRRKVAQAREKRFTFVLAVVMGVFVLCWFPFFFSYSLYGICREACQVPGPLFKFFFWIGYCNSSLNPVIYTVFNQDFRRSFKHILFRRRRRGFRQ

Usually inhibition stands for the change of the read-out against control, counted positive when it falls. `Cc1cc(NC(=O)CSc2nc3ccccc3n2CC(=O)N2CCCCC2)no1`: the cell count in test [1] was determined as 722. The inhibition in test [1] is -2% (inactive); in test [3] it was -70.8% (inactive); in test [7], 14.5% (inactive); in test [8] it was 29.1% (inactive). For the same compound, the inhibition of aggregation in test [2] is -15% (inactive). Further, the nuclei count came out at 108% in test [2] and 119% in test [3]. In test [4], the fluorescence slope is -0.475 (inactive). Also, the NADPH fluorescence slope in test [5] was -4.9e-05 (inactive). Further, the slope in test [6] was 0.00628 (inactive).
For the compound `O=S(=O)(c1ccccc1)N(Cc1nc(-c2ccccc2)no1)C1CCCCC1`, the cell count in test [1] came out at 446. In addition, the inhibition is 2% (inactive) in test [1], -57.4% (inactive) in test [3], 16.6% (inactive) in test [7] and 30.8% (inactive) in test [8]. For the same compound, the inhibition of aggregation in test [2] is 5.6% (inactive). For the same compound, the nuclei count in test [2] was found to be 76.3%; in test [3], 96.2%. The fluorescence slope in test [4] is -0.461 (inactive). The NADPH fluorescence slope in test [5] is -1.2e-05 (inactive). Also, the slope in test [6] was 0.00919 (inactive).
`O=C(O)C1CCCN1C(=O)c1cccs1` (centres undefined): the cell count in test [1] came to 367. Besides, the inhibition was -18.4% (inactive) in test [1], -53% (inactive) in test [3], 5.87% (inactive) in test [7] and 10.7% (inactive) in test [8]. Moreover, the inhibition of aggregation in test [2] was -4.2% (inactive). The nuclei count stood at 105% in test [2] and 117% in test [3]. Also, in test [4], the fluorescence slope was -0.487 (inactive). In addition, the NADPH fluorescence slope in test [5] is -7.9e-05 (inactive). Besides, in test [6], the slope was 0.00489 (inactive).
With `Cn1c(=O)c2c(nc(-n3ccnc3)n2C)n(C)c1=O`, in test [1], the cell count is 311. Moreover, the inhibition in test [1] is -8.5% (inactive); in test [3] it was -22.1% (inactive); in test [7], 15.7% (inactive); in test [8], 17.1% (inactive). The inhibition of aggregation in test [2] is 14.2% (inactive). The nuclei count amounted to 85.8% in test [2] and 104% in test [3]. Further, the fluorescence slope in test [4] is -0.362 (inactive). Further, the NADPH fluorescence slope in test [5] was 8.4e-06 (inactive). The slope in test [6] is 0.00573 (inactive).
For `COC(=O)Cn1c(=O)c2c(nc(Br)n2CC(=O)OC)n(C)c1=O`, the cell count in test [1] turned out to be 640. For the same compound, the inhibition in test [1] was 6.7% (inactive); in test [3], 24.8% (inactive); in test [7], 9.82% (inactive); in test [8], 7.4% (inactive). In test [2], the inhibition of aggregation is -0.4% (inactive). In addition, the nuclei count in test [2] was determined as 103%; in test [3], 101%. For the same compound, the fluorescence slope in test [4] is -0.406 (inactive). Moreover, the NADPH fluorescence slope in test [5] was -1.4e-05 (inactive). Besides, the slope in test [6] is 0.00483 (inactive).
As to `N#Cc1cc2c(nc1SCC(=O)Nc1sc3c(c1C#N)CCC3)CCCCC2`, in test [1], the cell count worked out at 606. The inhibition in test [1] is 5.3% (inactive); in test [3] it was 32.4% (inactive); in test [7], 1.89% (inactive); in test [8], -0.19% (inactive). Besides, in test [2], the inhibition of aggregation was -0.2% (inactive). The nuclei count was 103% in test [2] and 104% in test [3]. Also, the fluorescence slope in test [4] is -0.323 (inactive). Further, the NADPH fluorescence slope in test [5] was -4.1e-05 (inactive). In test [6], the slope is 0.00575 (inactive).
For the compound `O=C(CNCC1CCCO1)Nc1ccccc1-n1cccc1` (centres undefined), the cell count in test [1] stood at 671. The inhibition was -11.4% (inactive) in test [1], -127% (inactive) in test [3], 2.08% (inactive) in test [7] and 15% (inactive) in test [8]. Also, in test [2], the inhibition of aggregation was 1.7% (inactive). For the same compound, the nuclei count in test [2] was determined as 90.8%; in test [3], 127%. The fluorescence slope in test [4] is -0.291 (inactive). For the same compound, the NADPH fluorescence slope in test [5] is -4.7e-05 (inactive). The slope in test [6] was 0.00473 (inactive).
For the compound `O=C(O)CC1=C(O)C(=O)N(c2ccccc2)C1c1ccccc1` (centres undefined), the cell count in test [1] was determined as 405. In addition, the inhibition in test [1] was 1.1% (inactive); in test [3], -61.5% (inactive); in test [7], 4.01% (inactive); in test [8], 29.8% (inactive). The inhibition of aggregation in test [2] is 6.7% (inactive). In addition, the figures for the nuclei count in test [2] and in test [3] were 111% and 117%, respectively. The fluorescence slope in test [4] is -0.391 (inactive). Moreover, in test [5], the NADPH fluorescence slope was -4e-05 (inactive). For the same compound, in test [6], the slope was 0.00537 (inactive).
Turning to `Cc1ccc(NC(=O)c2ccccc2O)cc1`, the cell count in test [1] turned out to be 631. For the same compound, the inhibition in test [1] was 12.1% (inactive); in test [3], -203% (inactive); in test [7] it was -61.1% (inactive); in test [8], -73.1% (inactive). The inhibition of aggregation in test [2] was 8% (inactive). In addition, the figures for the nuclei count in test [2] and in test [3] were 91.3% and 119%, respectively. Further, the fluorescence slope in test [4] was -0.602 (inactive). The NADPH fluorescence slope in test [5] was -5.6e-05 (inactive). Besides, the slope in test [6] is 0.00651 (inactive).
